Several values for one entry are separate records, joined by “and”; a condition that tells them apart may be missing. Equal entries are not always repeated. Records with an inconclusive call do not appear. Entries that show only a call come without a potency. Some compounds were tested as several samples or in several runs, with calls that do not always agree. Activity calls are given as the source filed them. Calls come from the whole dose curve.
Potency is the fitted concentration of half-maximal effect.

Acetylcholinesterase (Homo sapiens), sequence (P22303 whole entry, looked up): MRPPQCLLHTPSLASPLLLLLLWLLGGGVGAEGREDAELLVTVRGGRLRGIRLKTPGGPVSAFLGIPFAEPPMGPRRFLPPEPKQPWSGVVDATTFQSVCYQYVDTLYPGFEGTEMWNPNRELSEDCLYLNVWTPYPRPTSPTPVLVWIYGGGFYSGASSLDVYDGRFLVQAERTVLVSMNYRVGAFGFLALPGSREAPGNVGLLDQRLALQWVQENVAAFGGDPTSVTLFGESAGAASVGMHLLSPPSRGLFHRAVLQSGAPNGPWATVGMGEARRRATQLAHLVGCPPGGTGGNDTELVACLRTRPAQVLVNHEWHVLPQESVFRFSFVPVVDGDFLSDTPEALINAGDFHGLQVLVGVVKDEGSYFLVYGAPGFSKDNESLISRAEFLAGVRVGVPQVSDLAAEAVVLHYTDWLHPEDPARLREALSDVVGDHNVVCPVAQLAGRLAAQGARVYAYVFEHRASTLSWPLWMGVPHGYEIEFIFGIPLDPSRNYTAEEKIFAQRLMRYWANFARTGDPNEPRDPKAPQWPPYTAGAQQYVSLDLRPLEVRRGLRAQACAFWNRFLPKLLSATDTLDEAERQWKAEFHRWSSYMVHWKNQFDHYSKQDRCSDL

The assay concerns the target Acetylcholinesterase (Homo sapiens) (UniProt P22303). Description: Acetylcholinesterase (AChE) small molecule antagonists: colormetric cell-based qHTS assay (AID 1347395). Note: nearly all actives have a fitted effect of over 30% in size. The conditions noted are these: SH-SY5Y cells AChE activity, colorimetric (Ellman); series mostly up to 115 µM. From the text: National Center for Advancing Translational Sciences [NCATS]
Division of Preclinical Innovation [DPI]
U.S. Environmental Protection Agency [EPA]
National Institutes of Environmental Health Sciences [NIEHS]
National Toxicology Program [NTP]
U.S. Food and Drug Administration [FDA]
Acetylcholinesterase (AChE) is the primary cholinesterase in the body that hydrolyzes a key neurotransmitter, acetylcholine. Inhibition of AChE activity can lead to neurotoxicity. The known inhibitors include organophosphorous pesticides (OP), chemical warfare agents, drugs, and various phytochemicals.
A homogenous cell-based assay using the Amplite Colormetric acetylcholinesterase assay kit (AAT Bioquest, Sunnyvale, CA) was used to evaluate the chemicals in the Tox21 10K library that inhibit AChE activity. The assay uses 5, 5-dithiobis-(2-nitrobenzoic acid) (DTNB) to quantify the thiocholine produced from the hydrolysis of acetylthiocholine by AChE from the SH-SY5Y cells.
Tox21 Assay Protocol Summary:
For the cell-based AChE assay, 2,000 SH-SY5Y cells in 4 uL/well were dispensed into black, clear-bottom 1536-well plates using a Multidrop Combi dispenser (Thermo Scientific, MA). The assay plates were incubated overnight at 37 C to allow cells to attach to the wells, followed by the transfer of 23 nL of compound or DMSO (vehicle control) by a Pintool Station (Wako Automation, CA). The plates were incubated for 30 min at 37 C and 5% CO2, followed by the addition of 4 uL of detection cocktail solution (DTNB, acetylthiocholine) into each well using a Flying Reagent Dispenser (Beckman Coulter, CA) and then 90 min incubation at 37 C.
As to `O=C(O)c1nc(Cl)ccc1Cl`, the Potency result is “inactive”.

As to `C=CCOC(Cn1ccnc1)c1ccc(Cl)cc1Cl` (stereo not drawn), the Potency entry was “inactive”.

On to `OCCOc1ccccc1`, for which the Potency result was “inactive”.

With `CCC(=O)C(CC(C)N(C)C)(c1ccccc1)c1ccccc1` (stereo not drawn), the Potency result was “inactive”.

Regarding `CCCCCCCCCCCC(=O)O`, the Potency result was “inactive”.

`CCOP(=S)(OCC)Oc1ccc2c(C)c(Cl)c(=O)oc2c1`: the Potency was 22.7 µM (active) and 12.6 µM (active) and inactive.

As to `O=C(O)COc1ccc(Cl)cc1Cl`, the Potency result is “inactive”.

For the compound `CCCCCCCCCCCCCCCCn1cc[n+](C)c1`, the Potency result is “inactive”.

In the case of `Oc1ccccc1-c1ccccc1`, the Potency result was “inactive”.

Take `CCCCCCCCCCn1cc[n+](C)c1`: the Potency was 39.8 µM (active) [middle of 6 runs].

With `Cc1cc(-c2ccc(N)c(C)c2)ccc1N`, the Potency entry is “inactive”.

Turning to `CNC`, the Potency entry was “inactive”.

In the case of `CCCCCCCCCCCCCC[P+](CCCCCC)(CCCCCC)CCCCCC`, the Potency is 71.3 µM (active) and 80.3 µM (active) and inactive.

As to `O=c1[nH]c(=O)n(Cl)c(=O)n1Cl`, the Potency result was “inactive”.

As to `CC(=O)[O][Hg][c]1ccccc1`, the Potency result is “inactive”.

As for `Nc1ccc(Cl)cc1`, the Potency result is “inactive”.

For `CC[N+]1(C)CCCC1`, the Potency result is “inactive and 22.4 µM (active)”.

For the compound `CCCCCCCCCCCCOS(=O)(=O)O`, the Potency result is “inactive”.

`CC[n+]1ccccc1`: the Potency entry was “inactive”.

`CCn1cc[n+](C)c1C`: the Potency entry is “inactive”.

For the compound `Nc1ccc(-c2ccc(N)cc2)cc1`, the Potency entry is “inactive”.

Take `C[N+](C)(C)Cc1ccccc1`: the Potency result was “inactive”.

Turning to `C1CCC(NC2CCCCC2)CC1`, the Potency result is “inactive”.

As for `O=C(O)C(Cl)(Cl)Cl`, the Potency entry is “inactive”.

On to `O=P1(N(CCCl)CCCl)NCCCO1` (stereo not drawn), for which the Potency entry is “inactive”.

`CCCn1cc[n+](C)c1`: the Potency result was “inactive”.

`Nc1ccc(-c2ccc(N)c(Cl)c2)cc1Cl`: the Potency entry was “inactive”.

Consider `CCC[N+]1(C)CCCCC1`, for which the Potency result was “inactive”.

For the compound `CC(Cl)(Cl)C(=O)O`, the Potency result was “inactive”.

As for `O=c1nc(O)n(Cl)c(=O)n1Cl`, the Potency result is “inactive”.

For `COCC(=O)N(c1c(C)cccc1C)C(C)C(=O)OC` (stereo not drawn), the Potency result was “inactive”.

For the compound `CCNc1nc(Cl)nc(NCC)n1`, the Potency was 31.9 µM (active) and inactive.

For `Cc1cc(Cl)ccc1OCC(=O)O`, the Potency result is “inactive”.

As to `O=[N+]([O-])c1ccccc1O`, the Potency result is “inactive”.

Consider `C[C@]12CCC(=O)C=C1CC[C@@H]1[C@@H]2CC[C@]2(C)C(=O)CC[C@@H]12`, for which the Potency result was “inactive”.

`O=C(O)CCl`: the Potency entry is “inactive”.

On to `O=C(O)C(Cl)Cl`, for which the Potency entry was “inactive”.

For the compound `CCCC[N+]1(C)CCCCC1`, the Potency entry was “inactive”.
